Experimental findings from PubChem BioAssay AID686978 (National Center for Advancing Translational Sciences (NCATS), 2013) are described below.

Molecules are shown by their SMILES. Among all 420,000 compounds or so, about 64,000 (15%) were called active. About 27% were inconclusive and are not listed. The call rests on the fitted dose curve; in most records, active means well fitted inhibition curve with a large enough effect; inconclusive means small, poorly fitted or top-dose-only effect; inactive means flat fitted curve, though single readings scatter. The list is a sample of the results. Entries that show only a call come without a potency.
Potency means the concentration at half of the fitted maximal effect.

The experiment is described as follows: qHTS for Inhibitors of human tyrosyl-DNA phosphodiesterase 1 (TDP1): qHTS in cells in absence of CPT. Further: nearly all actives have a fitted effect of over 55% in size. The note with it: DT40 Tdp1-/- hTDP1 cells, no CPT, ATP luminescence, 48 h; activity change, negative = growth inhibition: at 46.2 µM (top of the series). Put shortly:
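No-CPT arm: Tdp1-/-;hTDP1 DT40 cells (400/well) plus compounds, incubated ≥48 hr at 37 °C. Readout CellTiter-Glo luminescence.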
On to `Cc1cc(C(=O)Nc2c(C)n(C)n(-c3ccccc3)c2=O)cs1`, for which the Potency entry was “inactive”.

Consider `CC(C)OC(=O)CN1C(=O)C(=O)c2ccccc21`, for which the Potency was 13 µM (active).

As for `COc1cc(CCC(=O)N2CCN(c3ccccc3Cl)CC2)cc(OC)c1OC`, the Potency is 11.6 µM (active).

As for `CC1(C)CC(=O)C(CC(=O)N2CCC(Cc3ccccc3)CC2)C(=O)C1`, the Potency result is “inactive”.

In the case of `O=C1c2ccccc2S(=O)(=O)c2cc(N3CCN(c4ccccn4)CC3)ccc21`, the Potency entry is “inactive”.

In the case of `O=C(NCc1ccccc1Cl)C1CCN(S(=O)(=O)N2CCOCC2)CC1`, the Potency entry is “inactive”.

As for `CC(C)C1CC2=C(C(=O)OC(C)(C)O2)C(c2ccc(F)cc2)O1` (stereo not given), the Potency entry was “inactive”.

For the compound `CCc1cc(=O)oc2cc(C)cc(OCC(=O)N3CCC[C@@H]3C(=O)O)c12`, the Potency result is “inactive”.

As for `Cn1nccc1/C=N\NC(=O)c1ccc(Cl)cc1`, the Potency result is “inactive”.

On to `CN(C)C(=O)c1cccc(-c2cnc3sc(NCc4ccc5c(c4)OCO5)nn23)c1`, for which the Potency is 13 µM (active).

Consider `CCN(CC)c1ccc(NC(=O)CN2CCN(c3ccccn3)CC2)cc1`, for which the Potency entry is “inactive”.

`Cc1nc2cc(S(=O)(=O)C(F)(F)F)ccc2s1`: the Potency entry was “inactive”.

Regarding `O=C1NC(c2ccccc2)Cc2ccncc21` (stereo not given), the Potency result is “inactive”.

In the case of `COc1ccc(CNS(=O)(=O)c2cc3c4c(c2)CCN4C(=O)CC3)cc1`, the Potency result is “inactive”.

On to `CC(=O)N/C(=C\c1ccc(F)cc1)C(=O)NC(Cc1ccccc1)C(=O)O` (stereo not given), for which the Potency result was “inactive”.

Turning to `Cc1ccc(N(Cc2cc3ccccc3[nH]c2=O)C(=O)c2cccs2)cc1`, the Potency was 14.6 µM (active).

With `COC(=O)CN(c1cccc(C(C)=O)c1)S(C)(=O)=O`, the Potency entry was “inactive”.

In the case of `COc1ccc(S(=O)(=O)n2cnc3ccccc32)c(C)c1`, the Potency was 10.3 µM (active).

Regarding `CCOC(=O)[C@H]1[C@H]2COc3ccc(OC)cc3[C@@H]2N2C(=O)c3ccc(F)cc3NC(=O)[C@@]12C`, the Potency entry was “inactive”.

On to `Cc1noc(C)c1CCC(=O)N1CCCC(CO)(Cc2ccccc2)C1` (stereo not given), for which the Potency entry is “inactive”.

Consider `Nc1ccccc1C(=O)NC1CCCCNC1=O` (stereo not given), for which the Potency entry is “inactive”.

`CC(=O)Nc1ccc(NC(=O)c2ccc3c(c2)C(=O)N(c2ccccc2C)C3=O)cc1`: the Potency result is “inactive”.

As to `CNc1nc(SC)nc(N(C#N)CC(=O)OC)n1`, the Potency entry is “inactive”.

In the case of `O=C(COc1ccc2c(c1)CCC2)N1CCN(c2ccc(F)cc2)CC1`, the Potency entry was “inactive”.

For the compound `COc1cnc(-c2ccccn2)nc1Oc1ccc(C(C)(C)C)cc1`, the Potency is 4.61 µM (active).

Regarding `O=C(Nc1ccc(S(=O)(=O)Nc2ncccn2)cc1)C12CC3CC(CC(C3)C1)C2`, the Potency result is “inactive”.

Take `CCOC(=O)c1ccc(NC(=O)C2CC(=O)N(c3ccc4c(c3)OCCO4)C2)cc1` (stereo not given): the Potency entry is “inactive”.

For the compound `COc1cccc(CN2CCNC(=O)C2CC(=O)N(C)CCc2ccccn2)c1` (stereo not given), the Potency result is “inactive”.

`Cc1ccc(C)c(S(=O)(=O)N(C)c2ccc(OC(=O)C3CCN(C(=O)c4ccc(F)cc4)CC3)cc2)c1`: the Potency result was “inactive”.

Regarding `O=C(Nc1nn(Cc2ccccc2F)cc1Br)c1cccs1`, the Potency entry is “inactive”.

As for `O=S(=O)(NCc1ccco1)c1cnc(Cl)c(Cl)c1`, the Potency result was “inactive”.

As for `O=C(c1ccc(F)cc1)N1CCCC(C(=O)N2CCCCC2)C1` (stereo not given), the Potency result was “inactive”.

Consider `O=C(Nc1ccc2oc(-c3ccc4ccccc4c3)nc2c1)c1cccs1`, for which the Potency was 23.1 µM (active).

With `COc1ccc(N2CCC(N3CCN(C)C(CCO)C3)CC2)cc1` (stereo not given), the Potency entry was “inactive”.

Turning to `CN(c1ccc(C(=O)NCc2ccccn2)cc1)S(C)(=O)=O`, the Potency entry was “inactive”.

As for `O=[N+]([O-])c1ccc(NC(=S)N2CCN(c3ccccn3)CC2)cc1`, the Potency is 11.6 µM (active).

`Cc1cc(/C=N/NC(N)=O)c(C)n1C1CCCCC1`: the Potency entry is “inactive”.

Turning to `CCOCCCN1C(=O)CN(C2CCCCC2)C(=O)C1c1ccc(OCC)c(OC)c1` (stereo not given), the Potency result was “inactive”.

Take `CCc1ccc(Nc2n[n+](-c3ccccc3)c(-c3cccc(Cl)c3Cl)s2)cc1`: the Potency is 16.4 µM (active).

Consider `O=S(=O)(Cc1cc(Cl)nc(-c2cccnc2)n1)c1ccccc1`, for which the Potency entry was “inactive”.

Regarding `CC1(c2ccccc2Cl)NC(=O)N(CC(=O)NC(=O)NCc2ccco2)C1=O` (stereo not given), the Potency result is “inactive”.

As for `Cc1ccc2nc(-c3ccncc3)cc(C(=O)Nc3ccc(OC(F)F)cc3)c2c1`, the Potency is 9.2 µM (active).

As to `CCN(CC(=O)Nc1c(F)cccc1F)C(=O)c1cnc(C)cn1`, the Potency result is “inactive”.

On to `CCCCNC(=O)C(=O)c1ccccc1NC(C)=O`, for which the Potency result was “inactive”.

For `COc1ccccc1C(=O)NCC(=O)OCC(=O)NNC(=O)c1ccc(Br)cc1`, the Potency result was “inactive”.

With `CC(=O)Nc1ccccc1C(=O)C(=O)Nc1ccc(F)cc1`, the Potency result was “inactive”.

Regarding `NS(=O)(=O)c1ccc(NC2=CC(c3ccc(F)cc3)N(c3ccc(S(N)(=O)=O)cc3)C2=O)cc1` (stereo not given), the Potency entry is “inactive”.

For the compound `CCc1ccc(N2C(=O)CN(S(=O)(=O)CC)CC2(C)C(=O)NC2CCCCC2)cc1` (stereo not given), the Potency entry is “inactive”.

As to `CC1CN(C(=O)CN2C(=O)NC(C)(c3ccccc3)C2=O)CC(C)O1` (stereo not given), the Potency entry was “inactive”.

Take `O=C(Cn1c(=O)n(Cc2ccco2)c(=O)c2ccccc21)NCC1CCCO1` (stereo not given): the Potency entry is “inactive”.

In the case of `CCSC(C)CC1C/C(=N/O)c2c(C)noc2C1` (stereo not given), the Potency entry was “inactive”.

As to `O=[N+]([O-])c1ccc(C=Nc2ccc(Cl)cc2Cl)s1`, the Potency is 13 µM (active).

Turning to `O=C(O/N=C(/c1ccccc1)c1ccncc1)c1ccccc1[N+](=O)[O-]`, the Potency entry is “inactive”.

As for `COc1ccc(OCCC(=O)c2ccc(OC)cc2)cc1`, the Potency is 2.59 µM (active).

Consider `C/C(=N/NC(=O)c1ccncc1)c1ccc2c(c1)OCO2`, for which the Potency entry was “inactive”.

`COc1ccccc1NC(=O)CC(NCCN(C)C)C(=O)O` (stereo not given): the Potency entry was “inactive”.

For `COc1ccc(NC(=O)C(=O)NCC(=O)Nc2cccc(C(F)(F)F)c2)cc1`, the Potency entry was “inactive”.

On to `FC(F)Oc1ccccc1NC(=S)Nc1cccc(Cl)c1Cl`, for which the Potency result was “inactive”.

In the case of `COc1ccc(CCNC(=O)c2cn(C)c3ccc(S(=O)(=O)N(C)C4CCCCC4)cc3c2=O)cc1OC`, the Potency entry is “inactive”.

For the compound `Cc1cc(C(=O)Nc2cccc(C(F)(F)F)c2)c2c(C)nn(-c3cccc(F)c3)c2n1`, the Potency was 23.1 µM (active).

In the case of `Cc1ccc(-c2n[nH]c(=S)n2/N=C/c2cc3c(cc2[N+](=O)[O-])OCO3)cc1`, the Potency entry is “inactive”.

`CC(=O)CC[C@@H](C)O[C@@H]1OC(C)[C@H](O)CC1O` (stereo not given in full): the Potency result was “inactive”.

With `C=CCOC(=O)c1ccccc1C(=O)OCC=C`, the Potency result was “inactive”.

In the case of `O=C(C1CCCN(S(=O)(=O)c2ccc([N+](=O)[O-])cc2)C1)N1CCCCC1` (stereo not given), the Potency is 16.4 µM (active).

For `CCOC(=O)c1cccc(NC(=O)CCn2nnc3ccccc32)c1`, the Potency entry is “inactive”.

In the case of `COc1cc(-c2cccnc2)cc2c1OCCN(C(=O)Cc1csc(C)n1)C2`, the Potency entry is “inactive”.

For `CC(C)N1C(=O)C2C(C(=O)NC3CCCCC3)C3C=CC2(O3)C1C(=O)NC1CCCC1` (stereo not given), the Potency entry was “inactive”.

With `Cc1ccc(NC(=S)NC(=O)/C=C/c2ccc(Cl)cc2)cc1`, the Potency entry was “inactive”.

In the case of `CC1=C(C(=O)N2CCOCC2)CC(CC(=O)NCc2cccs2)C(=O)N1CCCN1CCCC1=O` (stereo not given), the Potency result is “inactive”.

Consider `COc1ccc(OCC(=O)OCC(=O)Nc2ccc(S(=O)(=O)N3CCCCC3)cc2)cc1`, for which the Potency entry was “inactive”.
